# Source: PubChem BioAssay AID2401 (Southern Research Specialized Biocontainment Screening …, 2010)
# Screen size: about 2,200 compounds; about 530 (24%) were called active.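 The calls were made as follows: active = inhibition above a set limit at one or more concentrations of the dose series; inactive = inhibition under that limit at every dose.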 These entries were drawn from the full list. Results with a measured potency or affinity are listed apart.
# Assay: nmpC-GFP reporter counter-screen in S. Typhimurium, dose response, counter-screen for PhoP regulon inhibitor project, Salmonella Typhimurium, GFP fluorescence (AID 2401);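 also: S. typhimurium with Mg-insensitive nmpC-GFP reporter grown at 10 µM Mg2+; drop in reporter fluorescence reflects general culture growth inhibition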
# Conditions: 4 h; series mostly up to 150 µM
row,Structure (SMILES),outcome
1,Cc1ccc(-c2csc(=S)n2CC(=O)OCC(=O)NCc2ccco2)cc1,inactive
2,Cc1ccc2c(c1)[nH]c1c(N3CCN(Cc4ccccc4)CC3)ncnc12,inactive
3,O=C(CN1CCN(Cc2ccccc2)CC1)c1c[nH]c2ccccc12,inactive
4,O=C(CCCOc1ccccc1)N1CCCc2ccccc21,inactive
5,CCc1nc(SCC(=O)N2CCCc3ccccc32)c2oc3ccccc3c2n1,inactive
6,C/C(Nc1ccc(F)cc1)=C(/C#N)C(N)=O,inactive
7,CN(C)c1ccc(/C=N/c2cc(-c3ccccc3)nn2-c2ccccc2)cc1,inactive
8,CCC(CC)C(=O)NCCc1ccc(OC)cc1,inactive
9,CCOc1c(Br)cc(CNCc2cccs2)cc1OC,inactive
10,S=C(NCc1ccncc1)Nc1ccc(Cl)c(Cl)c1,inactive
11,O=C(NC(NC(=S)Nc1ccc(Cl)c(Cl)c1)C(Cl)(Cl)Cl)c1ccco1 (configuration not stated),inactive
12,Cc1ccsc1/C=N/NC(=O)Cn1cnc2ccccc21,inactive
13,Cc1cc(NC(=O)c2ccccc2-c2ccccc2)ccc1Br,inactive
14,CC1=CC2=NC(=O)/C(=C\c3cc(C)n(-c4ccc(F)cc4)c3C)C(=N)N2O1,inactive
15,CC(=O)NCCOc1c(C)cc(S(N)(=O)=O)cc1C,inactive
16,O=C(NCCc1ccc(Cl)cc1)/C(=C/c1cccnc1)NC(=O)c1ccccc1,inactive
17,Cc1ccc(S(=O)(=O)N2CCC(C(N)=O)CC2)c(C)c1C,inactive
18,Cc1nc([N+](=O)[O-])c(Br)n1CC(=O)c1ccccc1,inactive
19,CC(=O)Nc1ccc(-n2nnnc2SCC(=O)Nc2cccc(NC(=O)c3ccco3)c2)cc1,inactive
20,COc1ccc(C(=O)Nc2cc(C)ccc2NC(=O)COc2ccccc2)cc1,inactive
21,C=CCn1c(SCC(=O)Nc2nnc(CC)s2)nnc1-c1cccnc1,inactive
22,Cc1ccc(C(=O)NCC(=O)NCC(=O)OCC(=O)c2ccc([N+](=O)[O-])cc2)cc1,inactive
23,CCc1ccccc1NC(=O)c1nnn(CC(=O)Nc2cccc(C)c2C)c1N,inactive
24,CC1CC(C)CN(CCCSc2ccccc2)C1 (configuration not stated),inactive

row,Structure (SMILES),outcome
1,COc1cccc(NC(=O)CNC(=O)c2cccs2)c1,inactive
2,COCC(=O)N(Cc1ccco1)c1nnc(C2CCOC2)s1 (configuration not stated),inactive
3,Cc1ccc(C(C)C)cc1C(=O)CC1(O)C(=O)N(C)c2ccccc21 (configuration not stated),inactive
4,COC(=O)CSc1nc(SCc2ccccc2Cl)nc2c1CCCC2,inactive
5,CCOC(=O)c1[nH]c2ccccc2c1NC(=O)C(C)(C)C,inactive
6,COc1ccc2nc(Nc3nc4cc5c(cc4s3)OCCO5)sc2c1,inactive
7,NNc1nc2c(-c3cccc(C(F)(F)F)c3)nnn2c2ccccc12,inactive
8,COc1ccc2oc(=O)cc(C)c2c1,inactive
9,COc1ccccc1N1CCN(C(CNS(=O)(=O)c2ccccc2)c2cccnc2)CC1 (configuration not stated),inactive
10,COc1cccc(C(=O)Oc2c(CN3CCOCC3)cc(Cl)c3cccnc23)c1,inactive
11,c1coc(CNc2c3c(nc4ncnn24)CCCC3)c1,inactive
12,O=C(NNc1nc(-c2ccccc2)cs1)c1ccco1,inactive
13,COCCNS(=O)(=O)c1cccn1-c1ncc(C(F)(F)F)cc1Cl,inactive
14,CC(=O)c1c(C)n([O-])c2cc(F)c(F)cc2[n+]1=O,inactive
15,CCOC(=O)CN(C)Cc1c[nH]c2ccccc12,inactive
16,O=c1c2cc(Br)ccc2nc(-c2ccccc2)n1O,inactive
17,N#Cc1c(-c2ccco2)cc(-c2ccc(F)cc2)nc1N,inactive
18,O=C1N2CCCc3cccc(c32)C12Nc1ccccc1S2 (configuration not stated),inactive
19,CN1CCN(C(c2cccc(C(F)(F)F)c2)c2nnnn2C(C)(C)C)CC1 (configuration not stated),inactive
20,C#CCN1C(=O)C(O)(CC(=O)c2ccc(OC)c(OC)c2)c2ccccc21 (configuration not stated),inactive
21,CCCCn1cnc2sc(-c3ccccc3)cc2c1=O,inactive
22,O=C(Nc1ccc2c(c1)OCO2)c1cnn2cccnc12,inactive
23,CN(C)S(=O)(=O)Oc1ccsc1C(=O)Nc1ccccc1Cl,inactive
24,CCSc1cc(N2CCCC2)nc(-c2cccc(C)c2)n1,inactive

row,Structure (SMILES),outcome
1,CC(C)c1ccc(C2C3CSCC=C3C(C#N)=C(N)C2(C#N)C#N)cc1 (configuration not stated),inactive
2,Cn1c(CN2CCCCC2)nc2cc(NS(=O)(=O)c3ccc(Cl)cc3)ccc21,inactive
3,COc1ccc(S(=O)(=O)N2Cc3ccccc3CC2C(=O)N2CCOCC2)cc1OC (configuration not stated),inactive
4,Clc1ccc(SCCCCn2ccnc2)cc1,inactive
5,O=c1[nH]c(NNC(=S)NCc2ccccc2)nc2c1C1(CCCCC1)Cc1ccccc1-2,inactive
6,O=C(CSc1nnc2c(Cl)cc(Cl)cn12)NC1CCS(=O)(=O)C1 (configuration not stated),inactive
7,O=S1(=O)C=CC(Nc2cccc(Cl)c2)C1 (configuration not stated),inactive
8,CCc1cccc(NC(=O)Nc2cccs2)c1,inactive
9,COc1cccc2c(=O)c3c(cnn3C)n(C)c12,inactive
10,COC(=O)c1cccc(NC(=O)CCCOc2ccccc2)c1,inactive
11,O=C(NCc1cccs1)c1cccc(Nc2nc3ccc(Br)cc3[nH]2)c1,inactive
12,Cn1c(=O)n(CC(=O)Nc2ccccc2)c2ccccc21,inactive
13,O=C(O)C1CC=CCC1C(=O)NC12CC3CC(CC(C3)C1)C2 (configuration not stated),inactive
14,O=C(OCc1nnc(-c2ccccc2)o1)c1ccc(S(=O)(=O)NCc2ccco2)cc1,inactive
15,CN(C)CC(=O)Nc1nc(-c2ccccc2)cs1,inactive
16,Cc1ccc(C[n+]2cc(-c3ccc(Cl)cc3)n3c2CCC3)cc1,inactive
17,CCOC(=S)SCC(=O)Nc1nc(-c2ccccc2)cs1,inactive
18,COc1ccc(-c2csc(NC(=O)C3CCCO3)n2)cc1 (configuration not stated),inactive
19,Cc1nc(NC(=O)c2ccccc2)sc1-c1csc(Nc2ccc(F)cc2)n1,inactive
20,Cc1ccc(NC(=O)CCN2CCc3ccccc3C2)cc1,inactive
21,CCOC(=O)C1=C(C)N(CCO)C(=O)NC1c1cccc(O)c1 (configuration not stated),inactive
22,CCCNC(=O)CSc1nnc(C)s1,inactive
23,Cc1nc2c(Cl)cccc2c2c1CC(CBr)O2 (configuration not stated),inactive
24,CCC1=NNc2cccc3c(OC)ccc1c23,inactive

row,Structure (SMILES),outcome
1,COc1ccc(-c2c/c(=N\c3nc(-c4ccccc4)c(C)s3)c3ccccc3o2)cc1O,inactive
2,COC(=O)c1c(C)oc2ccc(NS(=O)(=O)c3cccs3)cc12,inactive
3,O=C(CCNS(=O)(=O)c1cccc2nsnc12)NCc1cccs1,inactive
4,O=C(NCc1cccs1)[C@@H]1CSC2c3ccccc3C(=O)N21 (some centres not stated),inactive
5,Nc1cc(N)nc(SCc2cc(=O)oc3cc4c(cc23)CCC4)n1,inactive
6,CCCn1c(SCC(=O)c2c(C)[nH]c(C)c2C(=O)OCC)nc2ccccc21,inactive
7,O=C(CCCN1C(=O)CCC1=O)Nc1ccc2c(c1)OCCO2,inactive
8,CCCCCNS(=O)(=O)c1cc(C)ccc1OC,inactive
9,CCCCn1nnnc1NCc1cc(OC)c(OC)cc1OC,inactive
10,Cc1ccc(S(=O)(=O)NCCC(=O)OCn2nnc3ccccc3c2=O)cc1,inactive
11,COc1ccc(-c2nnn(CC(=O)N(Cc3ccco3)C(C(=O)NCC3CCCO3)c3ccco3)n2)cc1 (configuration not stated),inactive
12,COC(=O)c1cc(C#N)c(Oc2ccc(F)cc2)nc1C,inactive
13,O=C1C(c2ccc(F)cc2)N(Cc2ccc3c(c2)OCO3)C(=O)CN1C1CCCCCC1 (configuration not stated),inactive
14,Cc1ccc(-c2[nH]c(-c3ccc(Cl)cc3)nc2SCC(=O)NCC2CCCO2)cc1 (configuration not stated),inactive
15,COc1cc(C(=O)NC(=S)Nc2ccc3oc(=O)ccc3c2)cc(OC)c1OC,inactive
16,Cc1nc(N2CCN(c3ccccc3)CC2)nc2c1C(=O)CC(C)C2 (configuration not stated),inactive
17,O=C(Nc1ccc2oc(-c3ccc(Cl)c(Cl)c3)nc2c1)c1ncn[nH]1,inactive
18,O=C(NCc1ccccn1)c1cn(-c2ccccc2)nc1-c1ccc(Cl)cc1,inactive
19,O=C(COC(=O)c1cn(-c2ccccc2)nc1-c1ccccc1)c1cccc([N+](=O)[O-])c1,inactive
20,O=C(OCc1ccccc1)c1cn(-c2ccccc2)nc1-c1ccncc1,inactive
21,CCc1ccc(C(c2c(C)nn(-c3ccccc3)c2N)c2c(C)nn(-c3ccccc3)c2N)cc1,inactive
22,C/C(=N\N=C(/N)SC1CC(=O)N(c2cccc(Cl)c2)C1=O)c1cccs1 (configuration not stated),inactive
23,Cc1ccc(-n2ncc3c(N4CCN(c5ccccc5)CC4)ncnc32)c(C)c1,inactive
24,Cc1ccccc1-n1c(=O)c2ccccc2n2cnnc12,inactive

row,Structure (SMILES),outcome
1,CCCn1nnc(NC(=O)c2ccc(Br)o2)n1,inactive
2,Cc1cc([N+](=O)[O-])cc2ncccc12,inactive
3,O=C(NCc1cccnc1)c1ccc(Cl)cc1[N+](=O)[O-],inactive
4,Cc1ccc(NC(=O)COc2ncnc3c(Cl)cc(Cl)cc23)cc1[N+](=O)[O-],inactive
5,CC1(C)CC(=O)C2=C(C1)N(c1ccc(F)cc1)C(N)=C(C#N)C2c1cccs1 (configuration not stated),inactive
6,CCn1c(=O)c(=O)[nH]c2cc(C(=O)NCC3CCCCC3)ccc21,inactive
7,O=c1c2c([nH]c3ccccc13)CCCCC2,inactive
8,Cc1cc(NC(=O)c2ccco2)ccc1-n1cnnn1,inactive
9,c1ccc(CSc2nnc(-c3ccncc3)o2)cc1,inactive
10,O=C1Nc2ccc(F)cc2C12SCCS2,inactive
11,CC(=S)c1c(C)cc2cc(C)ccn12,inactive
12,COc1ccc(N=c2cc(-c3ccc(OC)cc3)oc3ccccc23)cc1,inactive
13,CN1C(=S)N(c2ccccc2)C(=O)/C1=C/c1ccco1,inactive
14,CCn1c(SCc2ccc(F)cc2)nc2ccccc2c1=O,inactive
15,COC(=O)c1ccc(CSc2nnnn2-c2ccccc2)o1,inactive
16,Nc1ccc(Nc2ccccc2)c(Cl)c1,inactive
17,CCOc1ccc(CNc2ccc(N3CCCC3)cc2)cc1,inactive
18,CCc1ccc(Nc2nc(N)nc(CSc3nc4ccccc4s3)n2)cc1,inactive
19,CCOC(=O)c1cnc2ccccc2c1Nc1ccc2c(c1)OCCO2,inactive
20,CCOc1ccc(Nc2nc(NCCN3CCOCC3)nc(OC)n2)cc1,inactive
21,Cc1cccc(Nc2nc(N)nc(CN3CCN(c4ccccc4)CC3)n2)c1,inactive
